Source: ChEMBL document CHEMBL3988442, “University of Dundee, Small-Polar-MMV Screening Library” (2021)
For some of these results: Potency and affinity values are given separately.

How the values were obtained:
Set-up in all cases: scale not given: direction of the effect not stated beside the values
[1] = biological target: Protein translocase subunit SecA (Escherichia coli (strain K12)) (UniProt P10408); assay: Assay to Identify E. coli SecA ATPase Inhibitors; type: functional; details: 30 µM
Sequence of Protein translocase subunit SecA (Escherichia coli (strain K12)) (P10408 whole entry): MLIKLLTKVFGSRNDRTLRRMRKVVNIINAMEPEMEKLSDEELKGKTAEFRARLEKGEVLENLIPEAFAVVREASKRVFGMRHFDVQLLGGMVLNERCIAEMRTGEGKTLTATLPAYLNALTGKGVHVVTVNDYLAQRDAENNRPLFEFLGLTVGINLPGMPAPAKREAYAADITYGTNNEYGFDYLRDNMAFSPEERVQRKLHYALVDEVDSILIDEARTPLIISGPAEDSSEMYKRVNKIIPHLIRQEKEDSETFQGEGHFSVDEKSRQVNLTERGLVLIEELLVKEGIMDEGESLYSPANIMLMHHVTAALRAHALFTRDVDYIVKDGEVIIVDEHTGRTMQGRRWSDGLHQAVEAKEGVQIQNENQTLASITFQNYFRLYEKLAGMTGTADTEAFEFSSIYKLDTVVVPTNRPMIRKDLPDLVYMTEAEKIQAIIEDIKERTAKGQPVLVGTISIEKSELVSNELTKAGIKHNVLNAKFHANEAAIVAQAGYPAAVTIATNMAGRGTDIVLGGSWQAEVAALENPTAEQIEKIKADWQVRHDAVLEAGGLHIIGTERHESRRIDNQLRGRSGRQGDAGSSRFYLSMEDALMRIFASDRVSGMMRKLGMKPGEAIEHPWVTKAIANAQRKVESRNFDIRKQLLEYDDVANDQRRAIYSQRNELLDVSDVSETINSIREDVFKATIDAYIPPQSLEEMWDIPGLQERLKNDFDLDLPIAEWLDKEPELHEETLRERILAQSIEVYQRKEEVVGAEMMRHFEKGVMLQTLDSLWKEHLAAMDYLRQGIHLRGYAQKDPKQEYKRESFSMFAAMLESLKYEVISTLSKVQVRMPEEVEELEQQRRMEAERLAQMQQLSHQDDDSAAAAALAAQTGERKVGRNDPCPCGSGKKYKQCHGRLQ

[2] = biological target: T1, Ubiquitin-activating enzyme e1, putative (Leishmania donovani (strain BPK282A1)) (UniProt E9BSI1); assay: Leishmania donovani Ubiquitin Activating Enzyme (LdE1); type: functional; details: 30 µM
T1 sequence (whole entry): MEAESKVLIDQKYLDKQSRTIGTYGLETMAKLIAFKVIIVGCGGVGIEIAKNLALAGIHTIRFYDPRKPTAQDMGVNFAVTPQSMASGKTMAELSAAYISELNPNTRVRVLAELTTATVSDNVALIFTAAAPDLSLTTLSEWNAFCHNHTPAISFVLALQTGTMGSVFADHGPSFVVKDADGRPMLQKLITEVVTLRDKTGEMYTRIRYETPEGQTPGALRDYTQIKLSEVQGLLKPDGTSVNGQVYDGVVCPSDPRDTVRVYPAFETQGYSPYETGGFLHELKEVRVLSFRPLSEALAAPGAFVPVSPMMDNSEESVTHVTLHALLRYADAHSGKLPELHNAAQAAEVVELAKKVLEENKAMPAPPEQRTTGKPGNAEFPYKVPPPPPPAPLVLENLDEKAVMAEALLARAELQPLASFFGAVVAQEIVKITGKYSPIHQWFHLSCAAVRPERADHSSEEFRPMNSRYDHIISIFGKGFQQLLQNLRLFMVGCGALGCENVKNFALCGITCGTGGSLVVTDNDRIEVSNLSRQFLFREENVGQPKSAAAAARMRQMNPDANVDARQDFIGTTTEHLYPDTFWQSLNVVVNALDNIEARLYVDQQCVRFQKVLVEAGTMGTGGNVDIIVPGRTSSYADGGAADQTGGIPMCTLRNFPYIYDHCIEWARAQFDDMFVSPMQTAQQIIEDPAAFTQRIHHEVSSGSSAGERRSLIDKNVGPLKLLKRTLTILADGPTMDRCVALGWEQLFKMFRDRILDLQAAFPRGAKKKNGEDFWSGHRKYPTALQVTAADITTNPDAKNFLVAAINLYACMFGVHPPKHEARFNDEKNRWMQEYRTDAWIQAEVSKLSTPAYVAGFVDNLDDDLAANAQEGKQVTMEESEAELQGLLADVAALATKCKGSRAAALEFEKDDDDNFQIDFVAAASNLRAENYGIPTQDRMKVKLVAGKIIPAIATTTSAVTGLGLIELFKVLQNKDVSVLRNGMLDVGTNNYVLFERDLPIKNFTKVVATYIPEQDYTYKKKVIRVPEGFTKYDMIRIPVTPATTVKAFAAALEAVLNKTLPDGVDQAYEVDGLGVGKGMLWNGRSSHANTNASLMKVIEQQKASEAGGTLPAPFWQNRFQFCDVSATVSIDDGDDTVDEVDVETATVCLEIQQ

[3] = biological target: AMP-activated protein kinase, AMPK (Homo sapiens) (UniProt P54646+O43741+P54619+Q9UGJ0+Q9Y478+Q13131+Q9UGI9); assay: AMP-dependent Kinase enzyme assay. An in vitro enzyme assay that detects ADP turnover that is directly proportional to AMPK activity. This uses naive AMPK that is activated during the assay with MK-8722; type: functional; details: 30 µM
[4] = biological target: Sialic acid-binding Ig-like lectin 9 (Homo sapiens) (UniProt Q9Y336); assay: Hs-Siglec9 ALPHAscreen SOP 20170721; details: 10 µM
Sequence of Sialic acid-binding Ig-like lectin 9 (Homo sapiens) (Q9Y336 whole entry): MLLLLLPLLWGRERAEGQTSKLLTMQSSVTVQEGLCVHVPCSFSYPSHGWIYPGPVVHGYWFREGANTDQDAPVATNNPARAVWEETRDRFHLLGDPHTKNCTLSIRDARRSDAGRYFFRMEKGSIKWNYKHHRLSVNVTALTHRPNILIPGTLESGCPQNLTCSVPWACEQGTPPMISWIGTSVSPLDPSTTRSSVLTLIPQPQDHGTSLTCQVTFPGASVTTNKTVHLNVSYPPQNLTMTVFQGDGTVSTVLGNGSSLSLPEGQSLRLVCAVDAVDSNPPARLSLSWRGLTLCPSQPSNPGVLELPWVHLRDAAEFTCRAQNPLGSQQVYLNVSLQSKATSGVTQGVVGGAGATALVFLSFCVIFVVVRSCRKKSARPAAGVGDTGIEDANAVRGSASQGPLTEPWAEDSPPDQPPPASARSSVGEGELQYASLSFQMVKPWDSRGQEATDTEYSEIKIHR

Trypanosoma cruzi = assay: Trypanosoma cruzi phosphomannomutase and mannose-1-phosphate guanylyltransferase assay; type: functional; details: 10 µM
[5] = biological target: T2, Arginase-2, mitochondrial (Homo sapiens) (UniProt P78540); assay: in vitro enzyme assay to detect the production of urea directly proportional to the activity of Arginase II; type: functional; details: 33.3 µM; further: in the data most compounds retested in dose-response had high values
T2 sequence (whole entry): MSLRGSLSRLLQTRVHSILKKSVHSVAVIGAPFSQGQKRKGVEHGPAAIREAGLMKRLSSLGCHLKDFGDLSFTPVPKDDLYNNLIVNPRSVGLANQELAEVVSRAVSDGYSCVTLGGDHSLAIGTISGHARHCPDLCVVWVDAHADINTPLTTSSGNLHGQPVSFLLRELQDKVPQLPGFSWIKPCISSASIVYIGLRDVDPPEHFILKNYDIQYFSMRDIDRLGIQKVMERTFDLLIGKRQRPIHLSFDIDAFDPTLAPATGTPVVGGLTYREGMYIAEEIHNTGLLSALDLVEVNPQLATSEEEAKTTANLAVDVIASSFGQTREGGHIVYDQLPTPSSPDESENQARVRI

[6] = biological target: T3, Proteasome subunit beta (Trypanosoma cruzi) (UniProt O96673); assay: Trypanosoma cruzi proteasome chymotrypsin-like activity (TcProtChymo) assay.; further: in the data most compounds retested in dose-response had high values; type: functional; details: 9.37 µM
T3 sequence (whole entry): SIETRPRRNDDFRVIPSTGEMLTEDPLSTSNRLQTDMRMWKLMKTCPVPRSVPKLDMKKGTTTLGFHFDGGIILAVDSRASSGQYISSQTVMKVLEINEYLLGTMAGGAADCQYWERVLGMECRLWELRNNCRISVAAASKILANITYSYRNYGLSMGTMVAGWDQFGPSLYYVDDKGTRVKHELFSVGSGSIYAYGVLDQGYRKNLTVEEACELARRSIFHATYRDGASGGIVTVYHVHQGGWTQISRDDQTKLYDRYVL

Homo sapiens = organism: Homo sapiens; assay: To identify inhibition of the IFN signalling (Jak-Stat) pathway via expression of an eGFP reporter gene under the control of an IFN-stimulated response element (ISRE) containing MxA promoter.; type: functional; details: 30 µM
[7] = biological target: T4, Tyrosyl-tRNA synthetase, putative (Trypanosoma cruzi (strain CL Brener)) (UniProt Q4DSP6); assay: Trypanosoma cruzi tyrosyl tRNA synthetase (TcYRS) _High Tyrosine SOP; type: functional; details: 30 µM; further: in the data most compounds retested in dose-response had high values
T4 sequence (whole entry): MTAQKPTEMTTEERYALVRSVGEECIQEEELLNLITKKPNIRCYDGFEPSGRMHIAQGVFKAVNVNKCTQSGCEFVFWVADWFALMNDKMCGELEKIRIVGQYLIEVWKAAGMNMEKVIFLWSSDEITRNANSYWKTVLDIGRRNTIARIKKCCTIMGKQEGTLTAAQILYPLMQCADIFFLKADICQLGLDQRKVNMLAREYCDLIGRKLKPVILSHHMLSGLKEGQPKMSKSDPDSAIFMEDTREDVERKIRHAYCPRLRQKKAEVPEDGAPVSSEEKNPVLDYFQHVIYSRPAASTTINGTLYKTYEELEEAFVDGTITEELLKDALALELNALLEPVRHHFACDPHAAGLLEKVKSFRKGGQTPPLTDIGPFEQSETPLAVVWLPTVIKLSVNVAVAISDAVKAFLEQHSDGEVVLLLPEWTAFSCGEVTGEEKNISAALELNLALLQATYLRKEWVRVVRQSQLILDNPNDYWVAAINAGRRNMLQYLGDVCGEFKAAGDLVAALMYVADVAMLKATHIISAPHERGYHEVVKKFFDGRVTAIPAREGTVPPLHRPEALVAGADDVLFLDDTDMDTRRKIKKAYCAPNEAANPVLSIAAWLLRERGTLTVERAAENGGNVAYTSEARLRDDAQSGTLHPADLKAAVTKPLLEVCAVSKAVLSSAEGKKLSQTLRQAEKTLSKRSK

[8] = biological target: T4, Tyrosyl-tRNA synthetase, putative (Trypanosoma cruzi (strain CL Brener)); assay: Trypanosoma cruzi tyrosyl tRNA synthetase (TcYRS) SOP; type: functional; details: 30 µM
[9] = biological target: Chromo domain-containing protein 1 (Saccharomyces cerevisiae (strain ATCC 204508 / S288c) (Baker's yeast)) (UniProt P32657); assay: ScCHD-1 Enzyme Inhibition Assay; type: functional; details: 30 µM; further: in the data most compounds retested in dose-response had high values
Sequence of Chromo domain-containing protein 1 (Saccharomyces cerevisiae (strain ATCC 204508 / S288c) (Baker's yeast)) (P32657 whole entry, the tested form may be a part): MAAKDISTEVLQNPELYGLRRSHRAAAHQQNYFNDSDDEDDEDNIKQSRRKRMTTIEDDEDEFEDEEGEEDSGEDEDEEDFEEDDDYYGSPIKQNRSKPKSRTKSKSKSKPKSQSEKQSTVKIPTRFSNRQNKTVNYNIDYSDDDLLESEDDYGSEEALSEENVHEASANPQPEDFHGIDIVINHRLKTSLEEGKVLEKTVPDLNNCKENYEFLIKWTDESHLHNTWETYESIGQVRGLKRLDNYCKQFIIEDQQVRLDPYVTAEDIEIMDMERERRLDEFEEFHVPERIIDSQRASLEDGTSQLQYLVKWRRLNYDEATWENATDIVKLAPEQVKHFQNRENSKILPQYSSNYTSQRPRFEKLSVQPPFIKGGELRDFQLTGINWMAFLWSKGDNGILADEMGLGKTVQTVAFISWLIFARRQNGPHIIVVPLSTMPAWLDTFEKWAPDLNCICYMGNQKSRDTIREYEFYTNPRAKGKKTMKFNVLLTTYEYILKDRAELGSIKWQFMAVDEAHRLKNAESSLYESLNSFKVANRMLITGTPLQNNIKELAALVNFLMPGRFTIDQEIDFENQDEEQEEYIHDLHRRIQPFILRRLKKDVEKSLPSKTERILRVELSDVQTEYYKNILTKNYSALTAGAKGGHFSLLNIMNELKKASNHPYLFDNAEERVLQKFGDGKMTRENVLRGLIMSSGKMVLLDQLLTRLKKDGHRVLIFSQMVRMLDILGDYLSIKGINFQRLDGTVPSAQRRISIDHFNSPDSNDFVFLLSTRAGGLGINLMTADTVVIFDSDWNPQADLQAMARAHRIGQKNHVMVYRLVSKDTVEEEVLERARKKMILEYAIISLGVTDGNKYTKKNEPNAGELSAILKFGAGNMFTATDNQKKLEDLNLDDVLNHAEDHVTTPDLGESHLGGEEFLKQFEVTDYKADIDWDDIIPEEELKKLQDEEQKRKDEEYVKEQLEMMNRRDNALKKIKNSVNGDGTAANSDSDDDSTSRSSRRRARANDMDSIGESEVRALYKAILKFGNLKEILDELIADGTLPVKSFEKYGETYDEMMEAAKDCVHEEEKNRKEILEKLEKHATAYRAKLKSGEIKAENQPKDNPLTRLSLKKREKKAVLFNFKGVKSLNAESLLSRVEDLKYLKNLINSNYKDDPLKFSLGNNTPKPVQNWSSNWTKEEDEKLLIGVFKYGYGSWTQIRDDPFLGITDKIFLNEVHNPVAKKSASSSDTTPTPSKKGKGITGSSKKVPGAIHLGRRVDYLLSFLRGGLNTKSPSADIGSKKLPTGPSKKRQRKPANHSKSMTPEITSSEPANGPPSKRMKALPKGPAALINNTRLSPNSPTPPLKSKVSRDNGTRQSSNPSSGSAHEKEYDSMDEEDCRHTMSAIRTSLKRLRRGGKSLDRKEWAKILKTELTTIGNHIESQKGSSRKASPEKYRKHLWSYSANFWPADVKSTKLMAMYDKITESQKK

Cc1nn(C)c(C)c1CC(=O)N1CCCC(n2ccnc2)C1 (stereo unspecified)
Percent Effect [1]: -1.6%
Percent Effect [2]: -5.26%
Percent Effect [3]: -1.17%
Percent Effect [4]: -5.34%
Percent Effect (Trypanosoma cruzi): -3.27%
Percent Effect [5]: 1.8%
Percent Effect [6]: -0.592%
Percent Effect (Homo sapiens): -1.26%
Percent Effect [7]: 1.48%
Percent Effect [8]: -1.24%
Percent Effect [9]: -1.5%

CCN(CC1CCCO1)C(=O)Nc1cc(OC)c(OC)cc1C (stereo unspecified)
Percent Effect [1]: -8.28%
Percent Effect [2]: 27.9%
Percent Effect [3]: -14.4%
Percent Effect [4]: 12.7%
Percent Effect (Trypanosoma cruzi): 4.06%
Percent Effect [5]: -2.28%
Percent Effect [6]: 9.26%
Percent Effect (Homo sapiens): -8.32%
Percent Effect [7]: 8.37%
Percent Effect [8]: 21.5%
Percent Effect [9]: -9.07%

Cc1nc(N2CCN(C)CC2)ncc1C(=O)N1CCC(O)(CO)CC1
Percent Effect [1]: -6.99%
Percent Effect [2]: 5.41%
Percent Effect [3]: 51.9%
Percent Effect [4]: 4.12%
Percent Effect (Trypanosoma cruzi): 2.25%
Percent Effect [5]: 0.744%
Percent Effect [6]: 0.944%
Percent Effect (Homo sapiens): 9.71%
Percent Effect [7]: 6.45%
Percent Effect [8]: 13.6%
Percent Effect [9]: -3.95%

CC(C)OCCOCc1cccc(NC(=O)NCCn2ccnc2)c1
Percent Effect [1]: -0.877%
Percent Effect [2]: 10.4%
Percent Effect [3]: -2.37%
Percent Effect [4]: 9.62%
Percent Effect (Trypanosoma cruzi): 5.61%
Percent Effect [5]: -1.38%
Percent Effect [6]: 8.65%
Percent Effect (Homo sapiens): -0.82%
Percent Effect [7]: -1.07%
Percent Effect [8]: 3.7%
Percent Effect [9]: -7.91%

Cc1nnc(CN2CCN(CCOc3ccccc3C#N)CC2)n1C
Percent Effect [1]: -5%
Percent Effect [2]: 13.2%
Percent Effect [3]: -7.44%
Percent Effect [4]: 8.94%
Percent Effect (Trypanosoma cruzi): 5.7%
Percent Effect [5]: 1.44%
Percent Effect [6]: 7.87%
Percent Effect (Homo sapiens): 5.78%
Percent Effect [7]: 3.45%
Percent Effect [8]: 16.1%
Percent Effect [9]: -3.26%

CC(C)n1ccnc1C1CCN(Cc2ccc(Cl)c(F)c2)CC1
Percent Effect [1]: -4.75%
Percent Effect [2]: 5.2%
Percent Effect [3]: 1.93%
Percent Effect [4]: 15.3%
Percent Effect (Trypanosoma cruzi): 0.885%
Percent Effect [5]: -4.14%
Percent Effect [6]: 12.5%
Percent Effect (Homo sapiens): 18.3%
Percent Effect [7]: 6.45%
Percent Effect [8]: 8.64%
Percent Effect [9]: 0.763%

COC(=O)C1CCN(c2cncc(-n3nc(C)cc3C)n2)CC1
Percent Effect [1]: -4%
Percent Effect [2]: 0%
Percent Effect [3]: 4.1%
Percent Effect [4]: 5.66%
Percent Effect (Trypanosoma cruzi): -7.03%
Percent Effect [5]: 4.17%
Percent Effect [6]: 15.6%
Percent Effect (Homo sapiens): 12.6%
Percent Effect [7]: 3.96%
Percent Effect [8]: 3.66%
Percent Effect [9]: -8.43%

CCn1cc(NC(=O)NCC(O)CN2CCc3ccccc3C2)cn1 (stereo unspecified)
Percent Effect [1]: -1.09%
Percent Effect [2]: 23.4%
Percent Effect [3]: -8.59%
Percent Effect [4]: -13.8%
Percent Effect (Trypanosoma cruzi): -0.0979%
Percent Effect [5]: -6.53%
Percent Effect [6]: 18.2%
Percent Effect (Homo sapiens): 34.1%
Percent Effect [7]: 8.57%
Percent Effect [8]: 30.6%
Percent Effect [9]: -18.1%

COc1nc(C)cc(C)c1CNC(=O)N(C)Cc1cnn(C)c1
Percent Effect [1]: -2.85%
Percent Effect [2]: 10.8%
Percent Effect [3]: -7.89%
Percent Effect [4]: 7.05%
Percent Effect (Trypanosoma cruzi): 2.32%
Percent Effect [5]: -2.4%
Percent Effect [6]: 6.28%
Percent Effect (Homo sapiens): 4.87%
Percent Effect [7]: 3.96%
Percent Effect [8]: 15.8%
Percent Effect [9]: -6.86%

Cc1ccsc1C(=O)NCCCn1nc2ccccn2c1=O
Percent Effect [1]: -1.75%
Percent Effect [2]: 16.2%
Percent Effect [3]: -0.37%
Percent Effect [4]: -0.759%
Percent Effect (Trypanosoma cruzi): -3.99%
Percent Effect [5]: 1.66%
Percent Effect [6]: 9.52%
Percent Effect (Homo sapiens): 20.9%
Percent Effect [7]: 5.94%
Percent Effect [8]: 18.3%
Percent Effect [9]: -8.98%

CC(=O)N1CCCN(C(=O)c2oc(Br)cc2C)CC1
Percent Effect [1]: -0.989%
Percent Effect [2]: 10.8%
Percent Effect [3]: -1.11%
Percent Effect [4]: 15.2%
Percent Effect (Trypanosoma cruzi): 2.12%
Percent Effect [5]: 6.19%
Percent Effect [6]: 21.4%
Percent Effect (Homo sapiens): 4.33%
Percent Effect [7]: 2.65%
Percent Effect [8]: 17.1%
Percent Effect [9]: -7.7%
